Experimental data published in PubChem BioAssay AID1851 (National Center for Advancing Translational Sciences (NCATS), 2009).
Values joined by “and” are separate entries in the source; they are usually repeats but may differ in a detail not shown here. Identical values can stand only once. About 4,000 (25%) of roughly 16,000 compounds were called active. Another 26% or so got no clear call; they are omitted. Calls come from the whole dose curve; as a rule, active = well fitted curve in the direction sought with a large enough effect; inconclusive = small, poorly fitted or top-dose-only effect, or effect the other way; inactive = no such curve, though single readings can be large or run the other way. Not all results are given here.

molecular target: Cytochrome P450 2C9 (Homo sapiens) (UniProt P11712); experiment: Cytochrome panel assay with activity outcomes; conditions: recombinant CYP, pro-luciferin dealkylation, luminescence, p450-cyp2c9; series mostly up to 57.1 µM
Sequence (P11712 whole entry, looked up): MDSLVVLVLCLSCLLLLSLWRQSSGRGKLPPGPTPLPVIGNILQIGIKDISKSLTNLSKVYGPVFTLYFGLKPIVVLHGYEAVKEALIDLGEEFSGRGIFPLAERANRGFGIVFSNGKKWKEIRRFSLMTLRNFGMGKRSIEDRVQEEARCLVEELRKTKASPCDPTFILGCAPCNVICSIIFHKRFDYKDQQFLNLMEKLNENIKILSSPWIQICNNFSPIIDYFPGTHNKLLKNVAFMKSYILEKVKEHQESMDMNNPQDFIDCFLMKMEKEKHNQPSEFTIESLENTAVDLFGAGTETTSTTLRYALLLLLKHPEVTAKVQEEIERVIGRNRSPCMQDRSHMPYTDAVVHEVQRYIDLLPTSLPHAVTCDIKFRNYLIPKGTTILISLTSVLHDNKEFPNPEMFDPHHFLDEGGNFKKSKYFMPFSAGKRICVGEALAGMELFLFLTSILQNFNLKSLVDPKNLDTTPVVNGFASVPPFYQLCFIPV
% is set by controls: 0 for no effect and ±100 for the full control effect.

Structure (SMILES) | AC50 | activity, negative = inhibition
Nc1c2c(nc3ccccc13)CCCC2 | inactive | 
COCCNc1nc(-c2ccccc2Cl)nc2ccccc12 |  | 0.695% [at 2.29 µM] (inactive)
COCCCNC(=O)C1CCC(=O)N1Cc1ccccc1Cl (stereo not drawn) | 5.62 µM (active) | 
O=C(COC(=O)c1cccc(S(=O)(=O)N2CCN(c3ccccc3)CC2)c1)NCc1ccco1 | 2.24 µM (active) | 
CC1(C)CC(=O)C2=C(C1)Nc1cc3c(cc1C2c1ccc(F)cc1)OCO3 (stereo not drawn) | 4.47 µM (active) | 
COc1ccc(N(C)S(=O)(=O)c2ccc3c(c2)CCC(=O)N3)cc1 | inactive | 
NC(=O)CNCCC(c1ccccc1)c1ccccc1 | inactive | 
Cc1cnc(CNc2ccnc(-c3ccc(N(C)C)cc3)n2)cn1 |  | 1.73% [at 2.29 µM] (inactive)
C[C@@]1(CCOCc2ccccc2)NC(=O)NC1=O |  | -8.7% [at 11.4 µM] (inactive)
C/C(CCN1CCc2nc(-c3ccccc3)c(-c3ccccc3)cc2C1)=N\O[C@@H](C)c1cn([C@H](CO)Cc2ccccc2)nn1 |  | -23.3% [at 11.4 µM] (inactive)
Cc1nc(N=Nc2cc(S(=O)(=O)O)ccc2S(=O)(=O)O)c(COP(=O)(O)O)c(C=O)c1O | inactive | 
CCN1C(=O)[C@H]2[C@H]3[C@H](O)[C@H](O)C/C(=N/OC[C@@H](O)COCc4ccco4)[C@@H]3CC[C@@H]2C1=O |  | 21.5% [at 11.4 µM] (inactive) and 18.6% [at 11.4 µM] (inactive)
CCn1c2ccccc2c2cc(NS(=O)(=O)c3ccccc3C)ccc21 | 0.891 µM (active) | 
CC(C)=NO[C@@H](C)c1cc(-c2c(C)cc(C)cc2C)no1 |  | -0.976% [at 11.4 µM] (inactive)
Cc1ccc(CNC(=O)COC(=O)c2cnccn2)cc1 | inactive | 
Cn1c(=O)n(C)c2cc(S(=O)(=O)O)ccc21 | inactive | 
COC(=O)c1cc(NC(=O)N2c3ccccc3Sc3ccccc32)cc(C(=O)OC)c1 | 3.55 µM (active) | 
O=C(O)/C(=C\c1ccc(O)cc1)c1cccc2ccccc12 |  | -3.39% [at 11.4 µM] (inactive)
CCOC(=O)N/N=C1/C[C@@H](O)[C@@H](O)[C@@H]2[C@@H]3C(=O)N(Cc4ccc5c(c4)OCO5)C(=O)[C@H]3CC[C@@H]12 |  | 1.72% [at 11.4 µM] (inactive)
C/C(CCN1CCCCc2nc(C)c(C)cc21)=N\O[C@@H](C)c1cc(-c2c(C)cc(C)cc2C)no1 | 2.51 µM (active) | 
CCCCNN |  | -5.3% [at 11.4 µM] (inactive)
CCNC(=O)c1ccc(-n2nc(C)cc2-c2ccccc2)cc1 | 7.94 µM (active) | 
O=C(O)[C@H]1CCCC[C@@H]1C(=O)Nc1nc2ccccc2[nH]1 |  | 2.98% [at 11.4 µM] (inactive)
Nc1ccc(Nc2ccccc2)cc1 | 8.91 µM (active) | 
CN(C)CCCn1c2c3ccccc3ccc2c2oc(=O)c3ccccc3c21 |  | -5.42% [at 11.4 µM] (inactive)
CCCc1cc2c(n1Cc1ccc(OC)cc1)C(C)C1CN(C(=O)c3ccccc3)C(C)(C(=O)OC)C21 (stereo not drawn) | 12.6 µM (active) | 
O=c1oc2cc(N=Cc3ccc4c(c3)OCO4)ccc2c2ccccc12 |  | -21.1% [at 11.4 µM] (inactive)

Structure (SMILES) | AC50 | activity, negative = inhibition
COc1ccc(CCN(C)CCC(=O)Nc2c(C)cc(C)cc2C)cc1OC | inactive | 
c1ccc2c(c1)oc1c(NCCCn3ccnc3)ncnc12 | 0.447 µM (active) | 
CC(=O)O[C@@H](C)C[N+](C)(C)C | inactive | 
COc1ccc(C(=O)N2CCC[C@@]3(CCN(Cc4ccc(C#N)cc4)C3)C2)cc1 | inactive | 
CCC1(C)Cc2c(sc3nnn(CC(=O)Nc4ccc(C)cc4)c(=O)c23)CO1 (stereo not drawn) | 11.2 µM (active) | 
CN(C)CCN1C(=O)C(O)=C(C(=O)c2cc3ccccc3o2)C1c1ccccn1 (stereo not drawn) | inactive | 
N#Cc1ccc(CN2CCCC3(CCN(S(=O)(=O)c4ccccc4)CC3)C2)cc1 | 12.6 µM (active) | 
CC(=O)Nc1ccc(NC(=O)C/C(C)=N/NC(=O)C(=O)N2CCCC2)cc1 | inactive | 
COc1ccc(N2C(N)=NC(N)=NC2(C)C)cc1 | inactive | 
COc1cccc(CNCCNC(=O)c2nonc2N)c1 | inactive | 
Cc1ccc(OCCCC(=O)Nc2ccccc2C(F)(F)F)cc1 | 7.94 µM (active) | 
NC(=O)c1cccc(N)c1 | 12.6 µM (active) | 
Cc1cc(C)cc(NC(=O)C/C(N)=N/O)c1 | inactive | 
CCCOc1ccc(C(=O)NNC(=S)NC(=O)CC)cc1 | inactive | 
CC1CCN(C(=O)CN(C)S(=O)(=O)c2cccc3nsnc23)CC1 | inactive | 
O=C(N/N=C1/C[C@@H](O)[C@@H](O)[C@@H]2[C@H]3C(=O)N(c4ccc(F)cc4F)C(=O)[C@@H]3CC[C@H]12)OCc1ccccc1 |  | -11.6% [at 11.4 µM] (inactive)
CC(=O)N1CCC2(CC1)CN(C(=O)Nc1cccc(C#N)c1)C2 | inactive | 
CCc1cc2c(nc1CC)CCN(CC/C(C)=N/O[C@@H](C)c1cc(-c3c(C)cc(C)cc3C)no1)C2 |  | 8.77% [at 11.4 µM] (inactive)
CC(C)(C)C(=O)[C@H]1[C@H](c2ccccc2)[C@@]2(N=C(c3ccccc3)OC2=O)C2c3ccccc3C=NN21 (stereo partly drawn) | 15.8 µM (active) | 
CC[C@@]1([N+](=O)[O-])C[C@H]2C=C[C@@H]1C2 |  | -0.495% [at 11.4 µM] (inactive)
Fc1ccc(CSc2nnc(-c3cc4c(s3)-c3ccccc3CC4)o2)cc1 | 3.16 µM (active) | 
Cc1nnc(S(=O)(=O)c2ccc(N=Nc3c(N)nc(N)nc3N)cc2)s1 |  | -2.75% [at 11.4 µM] (inactive)
FC(F)(F)c1nc2nc(Cl)c(Cl)nc2n1CCCN1CCOCC1 | 2.51 µM (active) | 
O=S(=O)(O)c1cc(O)c2c(N=Cc3ccccc3O)cc(S(=O)(=O)O)cc2c1 | 3.16 µM (active) | 
CC(C)CN1CCC2(CC1)CCN(C(=O)c1cccc(F)c1)CC2 | inactive | 
CSc1nnc(-c2sccc2OCc2ccccc2)n1C | 17.8 µM (active) | 
